PubChem BioAssay AID743455 (The Scripps Research Institute Molecular Screening Center, 2014)
The other results are listed elsewhere or left out.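 The calls were made as follows: active = IC50 at or below 10 µM; inactive = IC50 above 10 µM.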

Experiment: BODIPY product fluorescence quenching artefacts – biochemical, QFRET, 535nm, artefact control for HGIII-sPLA2 inhibitor project, dose response (AID 743455)
Settings: BODIPY FL product fluorescence interference, cell-free

IC50, inactive:
Cn1cc(Cl)c(C(=O)NNC(=S)Nc2cccc(Cl)c2)n1 > 122 µM
COc1ccc(Cl)cc1C(=O)NNC(=S)NC1CCCC1 > 122 µM
COc1ccc2c(c1)c(=Cc1ccc(N(C)C)cc1)c1cc(-c3ccccc3)[n+](C)n12 > 122 µM
O=C(NNC(=S)Nc1ccc(F)cc1)[C@H]1C[C@@H]1c1ccccc1 > 122 µM
O=C(N/N=C/c1cc(Cl)cc([N+](=O)[O-])c1O)C(O)(c1ccccc1)c1ccccc1 > 122 µM
COc1ccc(C(=O)NC(=S)NNC(=O)c2c(-c3ccccc3)noc2C)cc1 > 122 µM
O=C(NNC(=S)Nc1ccc(Br)cc1Cl)c1ccco1 > 122 µM
CC(C)CC(=O)NC(=S)NNC(=O)c1cccc([N+](=O)[O-])c1 > 122 µM
C/C(=N\NC(=S)Nc1ccc(C)cc1)c1cc2ccccc2o1 > 122 µM
O=C(NNC(=S)NC1CCCCC1)c1ccccc1Cl > 122 µM
Cc1ccc2sc(NNC(=O)c3ccc4c(c3)OCCO4)nc2c1C > 122 µM
Cc1cccc(-n2cnc(C(=O)NNC(=S)Nc3ccccc3)c2)n1 > 122 µM
O=C1C(=O)N(Cc2ccc(-c3ccsc3)cc2)c2ccc(OC(F)(F)F)cc21 > 122 µM
